# SMN2 splice enh: enhancers of SMN2 splice variant expression; HEK293 SMN2-luciferase splicing reporter, luminescence, 30-36 h; Potency, µM (titrated, usually from 46.1 µM), for inactives: top-dose activity change, positive = activation, hits mostly activators; 210,000 tested, 2.8% active; AID 1458; also: % of control where 0% means no effect; nearly all actives have a fitted effect of over 55% in size
#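 HEK293 cells carry an SMN2 […]–luciferase reporter in which exon 7 inclusion puts luciferase in frame. Cells were plated 10-12 h before compound addition, then incubated 30-36 h at 37C. ONE-Glo luminescence was read; sodium butyrate at 4.5 mM final served as control.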
# KinaseGlo FLuc: counter-screen: inhibitors of Kinase-Glo firefly luciferase; Kinase-Glo luciferase, ATP luminescence, 8 min; Potency, µM (titrated, usually from 38.3 µM), for the others: at the highest dose activity change, negative = inhibition, usual class: inhibitors; 200,000 tested, 0.28% active; also: % is scaled to controls: 0 for no effect and ±100 for the full control effect; nearly all actives have a fitted effect of over 60% in size
#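 Substrate mix (final 50 mM imidazole pH 7.2, 50 mM KCl, 7 mM MgCl2, 10 uM ATP, 0.01% Tween 20, 0.05% BSA) plus pin-tool compound, then Kinase-Glo detection mix; 8 min ambient, luminescence read.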
# NPC1 promoter act: activators of NPC1 promoter; Huh7 NPC1 promoter luciferase reporter, 24 h; Potency, µM (top dose mostly 9.22 µM), for inactives: top-dose activation, usual class: activators; 320,000 tested, 2.4% active; AID 485313; also: % of control where 0% means no effect; nearly all actives have a fitted effect of over 60% in size
#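 In 1536-well qHTS, Huh7 cells harboring an NPC1 promoter–luciferase construct received compound for 24 h; activation was quantified by luminescence following luciferase reagent addition.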
# FLuc modulator: inhibits or activates purified firefly luciferase, miR-21 counter-screen; 360,000 tested, 6.9% active; purified FLuc, Km substrates, luminescence inhibition; Potency, µM (doses to about 57.5 µM), for the others: top-dose activity change, negative = inhibition, actives largely listed as inhibitors; P08659; AID 588342;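 also: plate controls were vehicle for no effect and reference inhibitor for full effect; nearly all actives have a fitted effect of over 55% in size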
# Target sequence (P08659 whole entry, looked up): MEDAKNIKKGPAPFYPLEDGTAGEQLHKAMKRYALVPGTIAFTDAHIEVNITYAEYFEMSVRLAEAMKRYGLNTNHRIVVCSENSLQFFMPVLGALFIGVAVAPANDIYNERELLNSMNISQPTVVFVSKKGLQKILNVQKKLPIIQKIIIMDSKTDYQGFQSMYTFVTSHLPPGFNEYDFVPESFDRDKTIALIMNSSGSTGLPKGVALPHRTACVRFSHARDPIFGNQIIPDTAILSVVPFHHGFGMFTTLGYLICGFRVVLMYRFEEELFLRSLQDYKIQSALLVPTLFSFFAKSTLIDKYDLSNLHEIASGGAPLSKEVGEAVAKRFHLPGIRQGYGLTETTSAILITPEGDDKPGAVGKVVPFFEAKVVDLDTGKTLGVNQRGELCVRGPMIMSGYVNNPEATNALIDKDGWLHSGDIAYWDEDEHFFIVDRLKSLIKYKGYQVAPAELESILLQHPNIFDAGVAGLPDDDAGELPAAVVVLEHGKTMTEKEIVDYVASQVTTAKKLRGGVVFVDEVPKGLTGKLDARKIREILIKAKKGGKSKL
#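 Purified P. pyralis luciferase (10nM final) with 10uM D-luciferin and 10uM ATP (Km levels) in 50mM Tris acetate pH 7.5, 10mM Mg acetate, 0.01% Tween-20, 0.05% BSA; qHTS 6-point titration, ~60 µM downward; luminescence read.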
# ELG1 genotox: genotoxicity induction in ELG1-luciferase HEK293T cells | HEK293T ELG1-luciferase reporter, luminescence, 16 h | Potency, µM (series often up to 46 µM), inactives show top-dose activity change, positive = activation, actives largely listed as activators | 330,000 tested, 1.3% active | AID 504466; also: % of control where 0% means no effect; nearly all actives have a fitted effect of over 60% in size
#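 Screening used a luciferase reporter fused to human ELG1 in HEK293T cells. Luminescence was read on a CCD plate imager after 16 hr exposure and 30 min ONE-Glo incubation.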
# Rab9 promoter act: activators of Rab9 promoter. Huh7 Rab9 promoter-luciferase reporter, luminescence, 24 h. Potency, µM (doses to about 9.22 µM), without a hit: at the top dose activation, negative = inhibition, actives largely listed as activators. 320,000 tested, 2.8% active. AID 485297; also: % of control where 0% means no effect; nearly all actives have a fitted effect of over 60% in size
#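 Cell-based reporter: Huh7 stable for Rab9 promoter-driven luciferase, plated in reduced-serum medium with 10% FBS at 1500 cells/well, compound-treated 24 h at 37 °C, luminescence read after 10 min reagent.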
# Active calls of the source: *; u = inconclusive; x = no result given; [ ] = another dose, or the depositor's remark. Shown are actives, neighbours in structure and some others; about 7.5% of the full set was active somewhere. Calls follow the shape of the dose curve; as a rule, active = well fitted curve in the direction sought with a large enough effect; inconclusive = small, poorly fitted or top-dose-only effect, or another doubt; inactive = no such curve, though single readings can be large; an effect the other way counts as inactive or inconclusive. Potency is read from the fitted curve at half-maximal effect.
SMILES,SMN2 splice enh,KinaseGlo FLuc,NPC1 promoter act,FLuc modulator,ELG1 genotox,Rab9 promoter act
COc1ccc(-c2cn(CCC(=O)O)c(C)n2)cc1,x,x,-2%,u,3%,2%
COc1cccc(-c2cc(C(=O)Nc3ccc4c(c3)OCO4)no2)c1,-5%,x,20%,-8%,u,17%
COC(=O)Cn1ncc2c3ccccc3n(Cc3ccccc3)c2c1=O,6%,21%,-1%,-1%,-7%,-4%
C/C(=N\OC(=O)c1ccc(C)cc1)c1c(C)nc2cc(C)ccn12,-2%,-2%,-3%,0%,-4%,-3%
O=C(NNC(=S)NC(=O)c1ccco1)c1ccc(NC(=O)c2ccccc2)cc1,-27%,0%,-1%,u,-6%,-6%
O=C1C2C3C=CC(C4CC34)C2C(=O)N1c1cccc2ccccc12 (centres undefined),x,x,14%,6.7µM*,4%,10%
NNc1nc(-c2ccccc2Cl)nc2sc3c(c12)CCCC3,x,2%,u,0.95µM*,u,u
CCOc1ccc(N=C(/C(C(=O)C(=O)N2CCOCC2)=C(\O)c2ccccc2)c2ccccc2)cc1,13µM*,-8%,u,u,u,u
CN1CCN(c2ccc(NC(=O)CSc3ccccc3)cc2F)CC1,11µM*,-1%,1.8µM*,11µM*,2.1µM*,1.4µM*
O=C(Nc1ccc(-c2cn3ccccc3n2)cc1)c1cccs1,11µM*,-24%,1.8µM*,1.9µM*,u,3.5µM*
O=C(Nc1ccccc1C(=O)O)c1cc(S(=O)(=O)N2CCOCC2)cs1,9%,0%,1%,19µM*,1%,4%
O=C(COc1ccc(Cl)cc1)NCCNc1ccc([N+](=O)[O-])cc1,x,x,3%,-1%,-2%,-6%
CCc1ccc(C(=O)CSc2nnc(C3CC3)n2C2CC2)cc1,x,x,16%,x,12%,26%
COc1ccc2c(=O)c(CC(=O)O)coc2c1,4%,-1%,x,x,x,x
O=[N+]([O-])c1ccc(C2Oc3ccccc3C3CC(c4ccccc4)=NN32)s1 (centres undefined),25µM*,3%,-2%,9.5µM*,u,20%
Cc1cccc(N2CCN(C(=O)Cc3c(C(=O)O)c(C)cn3C)CC2)c1C,x,x,x,-19%,x,x
COc1ccc(-c2cc(C(=O)NC3CCCC3)no2)cc1,x,x,0.79µM*,2.1µM*,3.7µM*,1.8µM*
CNC(=S)N/N=C/c1ccc(N(C)C)cc1,x,x,3.5µM*,u,u,2.8µM*
CC(C)(CNC(=O)c1cccc(NS(=O)(=O)c2ccc(Br)cc2)c1)N1CCOCC1,x,x,-1%,3%,-2%,-3%
O=C(Nc1ccccc1Cl)OC1CCCCC1,x,x,-1%,24µM*,4%,11%
Cc1nn2c(nc1=O)SCC(c1ccccc1)=N2,u,-1%,2.2µM*,3%,u,3.5µM*
CCc1cccc(NC(=O)CCCn2c(=O)[nH]c3ccsc3c2=O)c1,x,x,1%,0%,0%,4%
COC(=O)Cc1ccc2sc(-c3ccccc3)nc2c1,1.6µM*,13µM*,1.6µM*,0.67µM*,2.6µM*,2.5µM*
O=C(CSc1nnc(-c2ccco2)o1)N1CCCCC1,x,x,u,u,19%,3.2µM*
Cc1ccc(-c2cc(N)n3nc(-c4ccc(C)cc4)cc3n2)cc1,-26%,-3%,0%,1%,-3%,-1%
SMILES,SMN2 splice enh,KinaseGlo FLuc,NPC1 promoter act,FLuc modulator,ELG1 genotox,Rab9 promoter act
COc1cc2c(cc1C(F)(F)F)N(C(=O)Nc1cc(F)cc(-c3cccnc3)c1)CC2,-18%,-4%,x,x,x,x
CCN1C(=O)/C(=C/N2CCc3ccccc32)SC1=S,10µM*,-12%,2.8µM*,u,6.5µM*,3.2µM*
COCCSc1nnc(NC(=O)C2CC(=O)N(C3CCCC3)C2)s1 (centres undefined),x,x,-4%,1%,-2%,-2%
CCn1c(C(=O)NC2CCC(C)CC2)cc2sccc21 (centres undefined),x,x,3.5µM*,15µM*,u,u
O=C(c1cc(-c2ccccc2)on1)N1CCCCCC1,x,x,1.4µM*,9.5µM*,2.3µM*,3.5µM*
Clc1ccc2c(c1)C1OCCC1C(c1ccco1)N2 (centres undefined),13µM*,u,u,u,u,4.5µM*
O=C(O)CCC(=O)N1N=C(c2ccccc2)CC1c1ccc2nccnc2c1 (centres undefined),4%,-1%,-1%,-2%,3%,2%

# Screens: PubChem BioAssay, National Center for Advancing Translational Sciences (NCATS)
